Results as given in publication PMC7862700, “An all-to-all approach to the identification of sequence-specific readers for epigenetic DNA modifications on cytosine”.

Experiments:
Assay in all cases: DAPPL (digital affinity profiling via proximity ligation, sequencing); 10 mM Tris-HCl pH 7.5, 50 mM NaCl, 1 mM DTT, 4% glycerol, room temperature, 30 min; GST-TFs on glutathione beads, 16-mer random dsDNA library, 0.1% formaldehyde crosslink after washing; high values mean tight binding
FLI1 = molecular target: T1, FLI1 (Homo sapiens, UniProt Q01543 1-452); conditions: protein: recombinant; tags: N-terminal GST; dsDNA, one strand shown
T1 sequence: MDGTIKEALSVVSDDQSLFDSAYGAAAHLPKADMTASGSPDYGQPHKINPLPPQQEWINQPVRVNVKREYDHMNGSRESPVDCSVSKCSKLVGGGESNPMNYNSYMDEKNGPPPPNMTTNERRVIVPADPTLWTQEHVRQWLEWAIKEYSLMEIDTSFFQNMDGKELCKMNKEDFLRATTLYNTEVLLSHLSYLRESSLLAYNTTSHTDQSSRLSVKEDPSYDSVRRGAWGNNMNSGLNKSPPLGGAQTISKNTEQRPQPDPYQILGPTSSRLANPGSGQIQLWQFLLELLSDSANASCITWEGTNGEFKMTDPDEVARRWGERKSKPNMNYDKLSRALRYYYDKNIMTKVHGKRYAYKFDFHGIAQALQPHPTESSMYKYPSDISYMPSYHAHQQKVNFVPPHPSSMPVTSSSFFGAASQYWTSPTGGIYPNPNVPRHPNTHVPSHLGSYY
Outline: (§1)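 Human transcription factors carrying a GST fusion were produced in yeast, bound to glutathione beads, tagged with DNA barcodes and pooled together with a tag-only sample. Each pool was held with 200 nmole of a random double-stranded 16-mer DNA library in Tris/NaCl/DTT/glycerol buffer for 30 min at room temperature, then washed, crosslinked in 0.1% formaldehyde, proximity-ligated with BsaI/T4 ligase (1 h, 37 °C), PCR-amplified and sequenced on an Illumina NextSeq500. Binding signal is the read frequency of each hexamer for a given factor divided by its frequency in the tag-only sample.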

ELK1 = molecular target: T2, ELK1 (Homo sapiens, UniProt P19419 1-428); conditions: protein: recombinant; tags: N-terminal GST; dsDNA, one strand shown
T2 sequence: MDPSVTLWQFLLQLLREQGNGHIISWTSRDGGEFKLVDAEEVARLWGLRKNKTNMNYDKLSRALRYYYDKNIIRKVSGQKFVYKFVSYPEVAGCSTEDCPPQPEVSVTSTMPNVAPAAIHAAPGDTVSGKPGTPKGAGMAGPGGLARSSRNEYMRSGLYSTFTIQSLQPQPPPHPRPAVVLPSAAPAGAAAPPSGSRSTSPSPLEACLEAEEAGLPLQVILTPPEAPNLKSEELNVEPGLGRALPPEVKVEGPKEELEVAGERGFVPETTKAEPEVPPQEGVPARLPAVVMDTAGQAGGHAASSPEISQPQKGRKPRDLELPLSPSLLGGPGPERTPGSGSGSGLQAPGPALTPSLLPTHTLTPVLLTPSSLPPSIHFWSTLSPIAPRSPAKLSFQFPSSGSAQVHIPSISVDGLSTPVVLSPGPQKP
Outline: as §1

GABPA = molecular target: T3, GABPA (Homo sapiens, UniProt Q06546 1-454); conditions: protein: recombinant; tags: N-terminal GST; dsDNA, one strand shown
T3 sequence: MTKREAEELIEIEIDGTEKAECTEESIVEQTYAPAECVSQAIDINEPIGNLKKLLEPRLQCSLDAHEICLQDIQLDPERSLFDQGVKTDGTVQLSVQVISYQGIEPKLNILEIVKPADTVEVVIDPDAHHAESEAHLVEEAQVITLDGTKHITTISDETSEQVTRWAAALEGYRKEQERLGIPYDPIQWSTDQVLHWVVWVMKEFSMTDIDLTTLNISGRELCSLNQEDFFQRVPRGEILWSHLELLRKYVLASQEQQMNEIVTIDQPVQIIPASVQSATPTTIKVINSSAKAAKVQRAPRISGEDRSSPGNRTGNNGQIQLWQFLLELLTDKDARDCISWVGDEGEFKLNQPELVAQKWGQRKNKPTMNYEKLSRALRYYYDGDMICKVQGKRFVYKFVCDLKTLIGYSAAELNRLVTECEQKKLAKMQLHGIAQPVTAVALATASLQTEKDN
Outline: as §1

ERG = molecular target: T4, ERG (Homo sapiens, UniProt P11308 1-479); conditions: protein: recombinant; tags: N-terminal GST; dsDNA, one strand shown
T4 sequence: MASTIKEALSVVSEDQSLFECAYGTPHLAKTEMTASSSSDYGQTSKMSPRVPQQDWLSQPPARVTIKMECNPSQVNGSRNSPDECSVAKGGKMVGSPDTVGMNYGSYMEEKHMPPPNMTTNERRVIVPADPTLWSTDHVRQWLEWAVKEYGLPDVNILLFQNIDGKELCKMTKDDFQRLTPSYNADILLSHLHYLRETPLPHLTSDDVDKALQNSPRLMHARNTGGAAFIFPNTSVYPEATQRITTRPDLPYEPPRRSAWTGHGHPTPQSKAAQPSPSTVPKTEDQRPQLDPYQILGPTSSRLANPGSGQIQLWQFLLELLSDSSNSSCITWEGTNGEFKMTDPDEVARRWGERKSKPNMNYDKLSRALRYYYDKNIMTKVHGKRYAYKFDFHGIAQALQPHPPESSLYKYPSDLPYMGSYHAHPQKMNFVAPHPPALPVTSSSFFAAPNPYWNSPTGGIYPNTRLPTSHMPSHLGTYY
Outline: as §1

ELF1 = ELF1 (Homo sapiens, UniProt P32519 1-619); conditions: protein: recombinant; tags: N-terminal GST; dsDNA, one strand shown
Chain of ELF1 (P32519 whole entry): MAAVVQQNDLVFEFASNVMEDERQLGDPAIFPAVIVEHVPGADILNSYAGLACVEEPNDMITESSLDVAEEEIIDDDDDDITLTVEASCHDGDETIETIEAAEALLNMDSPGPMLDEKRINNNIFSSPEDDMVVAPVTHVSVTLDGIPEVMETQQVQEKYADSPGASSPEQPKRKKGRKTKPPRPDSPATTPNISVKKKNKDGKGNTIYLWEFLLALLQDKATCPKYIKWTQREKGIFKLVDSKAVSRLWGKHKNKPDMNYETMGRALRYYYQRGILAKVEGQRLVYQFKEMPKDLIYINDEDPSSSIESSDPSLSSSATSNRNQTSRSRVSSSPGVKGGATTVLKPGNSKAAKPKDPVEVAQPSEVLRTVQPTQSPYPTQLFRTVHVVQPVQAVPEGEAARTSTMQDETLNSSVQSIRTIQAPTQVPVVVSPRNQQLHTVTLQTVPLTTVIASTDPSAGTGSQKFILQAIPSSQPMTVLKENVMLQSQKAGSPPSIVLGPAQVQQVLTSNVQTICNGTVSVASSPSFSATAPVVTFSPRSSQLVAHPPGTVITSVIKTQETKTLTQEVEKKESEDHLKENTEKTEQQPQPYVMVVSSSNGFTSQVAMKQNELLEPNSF
Outline: as §1

EHF = molecular target: T5, EHF (Homo sapiens, UniProt Q9NZC4 1-300); conditions: protein: recombinant; tags: N-terminal GST; dsDNA, one strand shown
T5 sequence: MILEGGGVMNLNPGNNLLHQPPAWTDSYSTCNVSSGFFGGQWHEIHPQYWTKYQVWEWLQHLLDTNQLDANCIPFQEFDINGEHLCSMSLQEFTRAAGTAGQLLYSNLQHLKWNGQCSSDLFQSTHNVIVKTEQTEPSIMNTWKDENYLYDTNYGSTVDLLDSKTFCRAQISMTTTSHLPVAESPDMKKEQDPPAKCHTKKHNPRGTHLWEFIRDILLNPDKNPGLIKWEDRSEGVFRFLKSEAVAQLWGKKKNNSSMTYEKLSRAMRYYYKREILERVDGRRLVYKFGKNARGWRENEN
Outline: as §1

SPI1 = SPI1 (Homo sapiens, UniProt P17947 1-270); conditions: protein: recombinant; tags: N-terminal GST; dsDNA, one strand shown
Outline: as §1

SPIB = SPIB (Homo sapiens, UniProt Q01892 1-262); conditions: protein: recombinant; tags: N-terminal GST; dsDNA, one strand shown
Chain of SPIB (Q01892 whole entry): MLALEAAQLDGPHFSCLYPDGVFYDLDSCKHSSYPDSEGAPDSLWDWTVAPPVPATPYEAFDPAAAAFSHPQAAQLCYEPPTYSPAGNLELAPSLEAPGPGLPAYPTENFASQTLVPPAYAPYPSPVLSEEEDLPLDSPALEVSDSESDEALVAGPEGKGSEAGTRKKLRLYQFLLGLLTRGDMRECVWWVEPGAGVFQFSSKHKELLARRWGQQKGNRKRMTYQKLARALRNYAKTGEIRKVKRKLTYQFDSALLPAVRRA
Outline: as §1

ELK3 = molecular target: T6, ELK3 (Homo sapiens, UniProt P41970 1-407); conditions: protein: recombinant; tags: N-terminal GST; dsDNA, one strand shown
T6 sequence: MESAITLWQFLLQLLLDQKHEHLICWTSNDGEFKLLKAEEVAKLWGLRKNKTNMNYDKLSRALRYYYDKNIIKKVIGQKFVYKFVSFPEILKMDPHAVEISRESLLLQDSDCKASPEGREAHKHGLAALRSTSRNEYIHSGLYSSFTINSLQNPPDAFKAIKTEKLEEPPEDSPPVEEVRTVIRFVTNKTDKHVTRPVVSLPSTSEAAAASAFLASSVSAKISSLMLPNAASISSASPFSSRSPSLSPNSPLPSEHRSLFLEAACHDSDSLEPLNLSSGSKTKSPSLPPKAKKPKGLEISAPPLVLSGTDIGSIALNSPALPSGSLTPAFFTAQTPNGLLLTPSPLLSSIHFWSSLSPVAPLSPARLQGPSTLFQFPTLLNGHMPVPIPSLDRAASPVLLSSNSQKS
Outline: as §1

FEV = molecular target: T7, FEV (Homo sapiens, UniProt Q99581 1-238); conditions: protein: recombinant; tags: N-terminal GST; dsDNA, one strand shown
T7 sequence: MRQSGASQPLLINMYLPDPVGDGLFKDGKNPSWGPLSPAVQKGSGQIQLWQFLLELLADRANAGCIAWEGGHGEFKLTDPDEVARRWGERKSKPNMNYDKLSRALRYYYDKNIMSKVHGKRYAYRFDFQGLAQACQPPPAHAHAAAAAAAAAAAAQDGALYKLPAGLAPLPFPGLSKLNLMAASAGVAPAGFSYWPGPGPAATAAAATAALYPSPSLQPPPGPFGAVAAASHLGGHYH
Outline: as §1

ETV5 = ETV5 (Homo sapiens, UniProt P41161 1-510); conditions: protein: recombinant; tags: N-terminal GST; dsDNA, one strand shown
Chain of ETV5 (P41161 whole entry): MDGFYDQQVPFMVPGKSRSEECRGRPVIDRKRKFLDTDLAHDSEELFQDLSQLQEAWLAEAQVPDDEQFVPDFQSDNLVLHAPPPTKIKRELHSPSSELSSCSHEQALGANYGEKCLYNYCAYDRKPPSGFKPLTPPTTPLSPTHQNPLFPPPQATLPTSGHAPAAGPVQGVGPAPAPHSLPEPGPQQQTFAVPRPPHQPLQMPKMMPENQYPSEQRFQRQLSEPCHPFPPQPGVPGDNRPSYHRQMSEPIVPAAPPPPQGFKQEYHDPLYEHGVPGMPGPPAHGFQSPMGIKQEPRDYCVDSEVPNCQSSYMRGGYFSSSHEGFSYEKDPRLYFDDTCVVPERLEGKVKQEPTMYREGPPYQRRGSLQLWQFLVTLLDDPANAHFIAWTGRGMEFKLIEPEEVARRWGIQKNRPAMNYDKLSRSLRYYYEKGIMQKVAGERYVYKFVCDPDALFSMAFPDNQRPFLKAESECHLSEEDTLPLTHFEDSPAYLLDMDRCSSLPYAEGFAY
Outline: as §1

HSF1 = HSF1 (Homo sapiens, UniProt Q00613 1-529); conditions: protein: recombinant; tags: N-terminal GST; chain copies: 3; dsDNA, one strand shown
Chain of HSF1 (Q00613 whole entry): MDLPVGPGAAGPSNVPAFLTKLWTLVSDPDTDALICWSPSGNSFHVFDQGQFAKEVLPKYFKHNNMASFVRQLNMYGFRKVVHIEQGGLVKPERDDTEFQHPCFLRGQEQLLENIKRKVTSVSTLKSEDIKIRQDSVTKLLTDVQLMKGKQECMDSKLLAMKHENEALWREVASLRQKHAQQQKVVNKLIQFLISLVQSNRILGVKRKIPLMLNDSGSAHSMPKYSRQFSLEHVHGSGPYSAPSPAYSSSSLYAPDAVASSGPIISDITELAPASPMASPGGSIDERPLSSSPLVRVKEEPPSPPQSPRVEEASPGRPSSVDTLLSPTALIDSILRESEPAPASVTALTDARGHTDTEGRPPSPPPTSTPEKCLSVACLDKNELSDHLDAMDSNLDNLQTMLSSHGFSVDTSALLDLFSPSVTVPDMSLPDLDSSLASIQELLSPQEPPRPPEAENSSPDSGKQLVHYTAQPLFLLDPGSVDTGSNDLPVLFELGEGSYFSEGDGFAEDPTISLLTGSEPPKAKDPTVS
Outline: as §1

SPIC = molecular target: T8, SPIC (Homo sapiens, UniProt Q8N5J4 1-248); conditions: protein: recombinant; tags: N-terminal GST; dsDNA, one strand shown
T8 sequence: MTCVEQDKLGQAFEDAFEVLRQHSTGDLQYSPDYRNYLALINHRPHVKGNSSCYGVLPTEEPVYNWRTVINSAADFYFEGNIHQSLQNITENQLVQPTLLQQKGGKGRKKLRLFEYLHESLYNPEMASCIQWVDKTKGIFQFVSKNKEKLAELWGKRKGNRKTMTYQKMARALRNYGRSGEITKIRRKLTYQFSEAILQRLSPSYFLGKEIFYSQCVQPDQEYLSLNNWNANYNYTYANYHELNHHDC
Outline: as §1

ELF4 = ELF4 (Homo sapiens, UniProt Q99607 1-663); conditions: protein: recombinant; tags: N-terminal GST; dsDNA, one strand shown
Chain of ELF4 (Q99607 whole entry): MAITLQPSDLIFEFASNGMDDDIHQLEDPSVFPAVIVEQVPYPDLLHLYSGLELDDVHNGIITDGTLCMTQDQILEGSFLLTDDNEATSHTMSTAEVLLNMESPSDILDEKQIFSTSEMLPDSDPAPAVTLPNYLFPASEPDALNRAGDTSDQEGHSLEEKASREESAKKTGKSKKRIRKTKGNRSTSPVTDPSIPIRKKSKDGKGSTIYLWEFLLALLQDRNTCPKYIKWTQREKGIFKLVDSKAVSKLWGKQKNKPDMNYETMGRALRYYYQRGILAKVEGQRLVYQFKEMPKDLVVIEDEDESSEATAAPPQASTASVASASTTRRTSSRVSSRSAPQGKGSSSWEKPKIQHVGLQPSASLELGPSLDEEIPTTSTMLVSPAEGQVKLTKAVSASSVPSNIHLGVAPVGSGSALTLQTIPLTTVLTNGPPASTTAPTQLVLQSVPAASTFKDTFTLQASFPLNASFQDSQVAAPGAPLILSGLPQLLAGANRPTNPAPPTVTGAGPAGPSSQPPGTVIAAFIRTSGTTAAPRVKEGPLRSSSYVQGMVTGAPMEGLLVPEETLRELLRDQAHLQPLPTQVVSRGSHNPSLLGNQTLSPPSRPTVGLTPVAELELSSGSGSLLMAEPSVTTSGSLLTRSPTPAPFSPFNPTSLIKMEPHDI
Outline: as §1

ELK4 = molecular target: T9, ELK4 (Homo sapiens, UniProt P28324-2 1-405); conditions: protein: recombinant; tags: N-terminal GST; dsDNA, one strand shown
T9 sequence: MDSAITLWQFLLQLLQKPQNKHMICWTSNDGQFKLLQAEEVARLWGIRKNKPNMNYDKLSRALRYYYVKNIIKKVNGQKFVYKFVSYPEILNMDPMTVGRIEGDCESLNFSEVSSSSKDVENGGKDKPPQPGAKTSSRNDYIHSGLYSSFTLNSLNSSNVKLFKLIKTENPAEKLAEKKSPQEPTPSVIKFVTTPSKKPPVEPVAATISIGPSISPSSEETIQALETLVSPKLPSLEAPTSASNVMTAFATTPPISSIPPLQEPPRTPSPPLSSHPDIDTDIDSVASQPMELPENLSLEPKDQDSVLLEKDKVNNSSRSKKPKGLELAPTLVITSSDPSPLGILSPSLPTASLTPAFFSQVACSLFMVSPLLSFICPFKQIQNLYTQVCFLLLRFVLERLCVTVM
Outline: as §1

ETV2 = molecular target: T10, ETV2 (Homo sapiens, UniProt O00321 1-342); conditions: protein: recombinant; tags: N-terminal GST; dsDNA, one strand shown
T10 sequence: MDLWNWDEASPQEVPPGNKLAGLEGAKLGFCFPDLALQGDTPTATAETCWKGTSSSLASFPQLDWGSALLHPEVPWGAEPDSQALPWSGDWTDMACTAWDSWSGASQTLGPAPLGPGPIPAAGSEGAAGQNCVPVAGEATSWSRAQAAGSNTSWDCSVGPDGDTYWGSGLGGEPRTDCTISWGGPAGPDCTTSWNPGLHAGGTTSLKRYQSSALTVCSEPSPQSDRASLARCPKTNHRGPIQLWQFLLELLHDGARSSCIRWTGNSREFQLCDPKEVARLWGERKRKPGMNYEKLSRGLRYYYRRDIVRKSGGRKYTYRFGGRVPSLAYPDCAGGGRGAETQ
Outline: as §1

ELF3 = molecular target: T11, ELF3 (Homo sapiens, UniProt P78545 1-371); conditions: protein: recombinant; tags: N-terminal GST; dsDNA, one strand shown
T11 sequence: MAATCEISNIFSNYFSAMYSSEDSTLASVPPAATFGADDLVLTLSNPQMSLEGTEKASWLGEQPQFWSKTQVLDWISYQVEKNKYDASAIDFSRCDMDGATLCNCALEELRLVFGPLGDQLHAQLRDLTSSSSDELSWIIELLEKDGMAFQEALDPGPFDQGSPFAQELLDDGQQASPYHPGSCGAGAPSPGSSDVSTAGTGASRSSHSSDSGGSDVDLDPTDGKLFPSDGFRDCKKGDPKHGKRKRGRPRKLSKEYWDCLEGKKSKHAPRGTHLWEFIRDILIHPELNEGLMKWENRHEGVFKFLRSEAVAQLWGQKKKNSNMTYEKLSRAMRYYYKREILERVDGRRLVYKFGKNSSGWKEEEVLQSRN
Outline: as §1

CRX = CRX (Homo sapiens, UniProt O43186 1-299); conditions: protein: recombinant; tags: N-terminal GST; dsDNA, one strand shown
Chain of CRX (O43186 whole entry): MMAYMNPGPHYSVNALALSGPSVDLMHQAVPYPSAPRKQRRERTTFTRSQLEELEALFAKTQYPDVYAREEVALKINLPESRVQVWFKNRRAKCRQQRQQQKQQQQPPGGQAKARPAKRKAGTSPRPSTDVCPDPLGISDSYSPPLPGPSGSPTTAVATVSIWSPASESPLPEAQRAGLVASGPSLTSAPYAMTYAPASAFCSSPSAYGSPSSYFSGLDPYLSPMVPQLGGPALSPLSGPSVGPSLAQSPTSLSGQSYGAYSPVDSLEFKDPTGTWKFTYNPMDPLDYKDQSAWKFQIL
Outline: as §1

ETV1 = ETV1 (Homo sapiens, UniProt P50549 1-477); conditions: protein: recombinant; tags: N-terminal GST; dsDNA, one strand shown
Chain of ETV1 (P50549 whole entry): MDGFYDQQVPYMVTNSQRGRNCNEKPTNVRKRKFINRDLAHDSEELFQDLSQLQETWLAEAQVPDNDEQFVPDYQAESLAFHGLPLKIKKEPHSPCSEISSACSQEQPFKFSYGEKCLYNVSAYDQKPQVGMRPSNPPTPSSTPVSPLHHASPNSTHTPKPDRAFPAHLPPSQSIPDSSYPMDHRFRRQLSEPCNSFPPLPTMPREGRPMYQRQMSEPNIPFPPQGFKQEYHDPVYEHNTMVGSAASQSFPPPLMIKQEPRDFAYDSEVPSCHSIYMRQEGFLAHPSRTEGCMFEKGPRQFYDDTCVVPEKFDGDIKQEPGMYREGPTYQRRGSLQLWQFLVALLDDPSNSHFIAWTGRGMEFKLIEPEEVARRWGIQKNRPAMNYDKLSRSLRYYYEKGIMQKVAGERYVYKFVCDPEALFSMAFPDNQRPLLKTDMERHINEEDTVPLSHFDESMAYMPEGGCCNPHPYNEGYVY
Outline: as §1

For CTGATT, the binding signal (FLI1) was 1.18 fold enrichment (6-mer frequency, TF over GST control), the binding signal (ELK1) was 1.21 fold enrichment (6-mer frequency, TF over GST control) and the binding signal (GABPA) was 1.14 fold enrichment (6-mer frequency, TF over GST control). For the same sequence, the binding signal (ERG) was 1.2 fold enrichment (6-mer frequency, TF over GST control), the binding signal (ELF1) was 1.22 fold enrichment (6-mer frequency, TF over GST control) and the binding signal (EHF) was 1.22 fold enrichment (6-mer frequency, TF over GST control). The binding signal (SPI1) was 1.09 fold enrichment (6-mer frequency, TF over GST control), the binding signal (SPIB) was 1.21 fold enrichment (6-mer frequency, TF over GST control) and the binding signal (ELK3) was 1.21 fold enrichment (6-mer frequency, TF over GST control). The binding signal (FEV) was 1.05 fold enrichment (6-mer frequency, TF over GST control), the binding signal (ETV5) was 1.25 fold enrichment (6-mer frequency, TF over GST control) and the binding signal (HSF1) was 1.32 fold enrichment (6-mer frequency, TF over GST control). For the same sequence, the binding signal (SPIC) was 1.5 fold enrichment (6-mer frequency, TF over GST control), the binding signal (ELF4) was 1.22 fold enrichment (6-mer frequency, TF over GST control) and the binding signal (ELK4) was 1.09 fold enrichment (6-mer frequency, TF over GST control). The binding signal (ETV2) was 1.21 fold enrichment (6-mer frequency, TF over GST control), the binding signal (ELF3) was 1.12 fold enrichment (6-mer frequency, TF over GST control) and the binding signal (CRX) was 1.51 fold enrichment (6-mer frequency, TF over GST control). For the same sequence, the binding signal (ETV1) was 1.27 fold enrichment (6-mer frequency, TF over GST control).
